Bioassay records: PubChem BioAssay, Paczesny and Yang Labs, IUPUI and University of Michigan
The entries come from a sample that favours hits as a whole.
ST2 IL33 inh = IL1RL1 inhibition | 78,000 tested, 2.3% active | Q01638 | AlphaLISA ST2-Fc/biotin-IL-33 interaction, 1 h | inhibition, % for hits at 17 µM; in the data active means inhibition above about 30%
Target sequence (Q01638 whole entry, looked up): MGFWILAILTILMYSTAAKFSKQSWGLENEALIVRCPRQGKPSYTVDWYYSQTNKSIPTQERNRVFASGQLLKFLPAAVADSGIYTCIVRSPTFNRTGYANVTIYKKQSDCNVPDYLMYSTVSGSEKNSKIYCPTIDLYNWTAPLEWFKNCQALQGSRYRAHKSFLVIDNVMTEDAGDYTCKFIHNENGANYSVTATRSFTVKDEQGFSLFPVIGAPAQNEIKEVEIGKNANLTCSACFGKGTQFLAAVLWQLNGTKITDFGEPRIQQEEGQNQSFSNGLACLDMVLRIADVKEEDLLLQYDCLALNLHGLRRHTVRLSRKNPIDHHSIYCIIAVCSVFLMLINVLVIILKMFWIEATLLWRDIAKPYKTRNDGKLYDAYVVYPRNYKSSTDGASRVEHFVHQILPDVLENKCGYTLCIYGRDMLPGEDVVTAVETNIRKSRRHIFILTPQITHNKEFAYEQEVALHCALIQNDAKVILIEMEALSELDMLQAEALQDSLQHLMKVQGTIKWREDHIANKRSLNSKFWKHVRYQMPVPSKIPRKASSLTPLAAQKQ
Numbers stand for hits.

For COCCCN1C(=O)C(=O)C(=C(O)c2ccc(Cl)cc2)C1c1ccc(F)cc1 (stereo not drawn) the results were ST2 IL33 inh inactive.
Screening Cc1[nH]n(-c2ccc([N+](=O)[O-])cc2)c(=O)c1C=NCC(O)c1ccccc1 (stereo not drawn) returned ST2 IL33 inh inactive.
Screening Cc1cccc(NC(=O)c2ccccc2Cl)c1C(=O)O returned ST2 IL33 inh inactive.
`CC(c1ccccc1-n1cccn1)N1Cc2ncccc2C1=O` (stereo not drawn) gave ST2 IL33 inh inactive.
COC(=O)C1CCN(C(=O)CC[C@H]2CNC(=O)[C@@H]3[C@@H](CCN3C(C)C)N2C)CC1 was read as ST2 IL33 inh inactive.
Cc1cc(NC(=O)C2CCN(S(=O)(=O)c3c(C)n[nH]c3C)CC2)ccc1Br was read as ST2 IL33 inh inactive.
For COc1ccc2nc(Cl)c(Cl)nc2c1 the results were ST2 IL33 inh inactive.
CCC(C)NC(=O)CN1C(=O)/C(=C\c2ccc(C(F)(F)F)cc2)Sc2ccccc21 (stereo not drawn) was read as ST2 IL33 inh inactive.
For CC1=C[C@@H](CNC(=O)c2ccccc2)[C@H](C(C)C)C[C@H]1CC(=O)O the results were ST2 IL33 inh inactive.
`COc1cc2c(cc1OC)C(c1ccccc1OCc1ccccc1)CC(=O)N2` (stereo not drawn) gave ST2 IL33 inh inactive.
COc1cc(NC(=O)c2cc3cc4ccc(Cl)cc4nc3o2)cc(OC)c1OC was read as ST2 IL33 inh inactive.
`N#C/C(=C/c1ccc(F)cc1)c1nc(-c2ccccc2)cs1` gave ST2 IL33 inh 56.0%.
For O=C(c1ccc([N+](=O)[O-])cc1Cl)N(Cc1ccccc1)Cc1ccccc1 the results were ST2 IL33 inh 38.0%.
`COc1ccccc1NS(=O)(=O)c1ccc2c(c1)CCN2C(=O)C1CC1` gave ST2 IL33 inh inactive.
For CC1CCC(NC(=O)C2(C)CCC(=O)N2C(C)c2ccccc2)CC1 (stereo not drawn) the results were ST2 IL33 inh inactive.
O=C1CCc2nc3sc4c(c3c(=O)n2N1)CCCC4 was read as ST2 IL33 inh inactive.
Cc1ccc(NC(=O)C2(N(Cc3ccccc3)C(=O)Cn3nnnc3N)CCCCC2)cc1 was read as ST2 IL33 inh inactive.
`CCc1nc(C)c(C(=O)Nc2cnc3n2CCCC3)o1` gave ST2 IL33 inh inactive.
`CCSc1nc2c(c(=O)[nH]1)C(c1cccc(F)c1)C1=C(CCCC1=O)N2` (stereo not drawn) gave ST2 IL33 inh inactive.
COc1ccc(C2=N/C(=C\c3cccc(C(F)(F)F)c3)C(=O)O2)cc1OC was read as ST2 IL33 inh inactive.
For COCCn1cc(C(=O)NCc2ccccn2)c2c3ccccc3n(C)c2c1=O the results were ST2 IL33 inh inactive.
For Cc1cc(NC(=O)CSc2cn(Cc3ccc(Cl)cc3)c3ccccc23)no1 the results were ST2 IL33 inh inactive.
Screening Cc1cc(S(=O)(=O)N=C2C=CC(=O)c3ccccc32)ccc1Cl returned ST2 IL33 inh 42%.
Screening Cn1c(=O)c2nc(-c3ccccc3)oc2c2ccccc21 returned ST2 IL33 inh inactive.
Screening CC(=O)N1/C(=C/c2ccc([N+](=O)[O-])cc2)C(=O)c2ccccc21 returned ST2 IL33 inh 51%.
Screening CCOc1ccc(OCC)c(NC(C)=O)c1 returned ST2 IL33 inh inactive.
Cc1ccccc1C(NC(=O)C1(c2ccccc2F)CC1)c1ccncc1 (stereo not drawn) was read as ST2 IL33 inh inactive.
`Cn1c(=O)cc(SCC(=O)N2CCCCCC2)c2ccccc21` gave ST2 IL33 inh inactive.
For CCN(CC)CCNc1c2c(c(C#N)c3nc4ccccc4n13)CCC2 the results were ST2 IL33 inh inactive.
`O=[N+]([O-])c1cccnc1N1CCOCC1` gave ST2 IL33 inh inactive.
For O=C(CN1C(=O)c2ccccc2C1=O)Nc1ccc(Br)cc1 the results were ST2 IL33 inh 34%.
O=S(=O)(NCC(c1cccnc1)N1CCN(c2ccccc2F)CC1)c1ccc(F)cc1 (stereo not drawn) was read as ST2 IL33 inh inactive.
`CCC(C)n1c(Cc2ccc(O)cc2)n[nH]c1=O` (stereo not drawn) gave ST2 IL33 inh 33.0%.
Cc1nc2ccccc2c(C(=O)O)c1C(=O)O was read as ST2 IL33 inh inactive.
For CCc1ccccc1NC(=O)CSc1nc2ccccc2c(=O)n1CCc1ccccc1 the results were ST2 IL33 inh inactive.
Screening CCn1c(-c2ccc(OC)c(F)c2)csc1=Nc1ccccc1 returned ST2 IL33 inh 73%.
Cn1c(=O)c(-c2ccccc2N)nc2cc3ccccc3cc21 was read as ST2 IL33 inh 32.0%.
`CN(Cc1cccnc1)C(Cc1ccccc1)C1CCN(C(=O)C23CC4CC(CC(C4)C2)C3)CC1` (stereo not drawn) gave ST2 IL33 inh 32%.
For CCCOc1ccc(C(=O)Nc2cc(Cl)ccc2Cl)cc1 the results were ST2 IL33 inh inactive.
`CC(=O)c1sc(NC(=O)c2ccc(S(=O)(=O)N3CCc4ccccc43)cc2)nc1C` gave ST2 IL33 inh inactive.
Cc1cc(N2CCCCC2)nc2ccc(NC(=O)CCC(=O)NC3CCCCCC3)cc12 was read as ST2 IL33 inh inactive.
